# Data as given in ChEMBL document CHEMBL3988442, “University of Dundee, Small-Polar-MMV Screening Library” (2021).
# For part of these data: Measured potencies and affinities stand elsewhere.
# Experiments:
# Set-up in all cases: scale not given: direction of the effect not stated beside the values
# [1] = biological target: Protein translocase subunit SecA (Escherichia coli (strain K12)) (UniProt P10408); test: Assay to Identify E. coli SecA ATPase Inhibitors; type: functional; settings: 30 µM
# Chain of Protein translocase subunit SecA (Escherichia coli (strain K12)) (P10408 whole entry): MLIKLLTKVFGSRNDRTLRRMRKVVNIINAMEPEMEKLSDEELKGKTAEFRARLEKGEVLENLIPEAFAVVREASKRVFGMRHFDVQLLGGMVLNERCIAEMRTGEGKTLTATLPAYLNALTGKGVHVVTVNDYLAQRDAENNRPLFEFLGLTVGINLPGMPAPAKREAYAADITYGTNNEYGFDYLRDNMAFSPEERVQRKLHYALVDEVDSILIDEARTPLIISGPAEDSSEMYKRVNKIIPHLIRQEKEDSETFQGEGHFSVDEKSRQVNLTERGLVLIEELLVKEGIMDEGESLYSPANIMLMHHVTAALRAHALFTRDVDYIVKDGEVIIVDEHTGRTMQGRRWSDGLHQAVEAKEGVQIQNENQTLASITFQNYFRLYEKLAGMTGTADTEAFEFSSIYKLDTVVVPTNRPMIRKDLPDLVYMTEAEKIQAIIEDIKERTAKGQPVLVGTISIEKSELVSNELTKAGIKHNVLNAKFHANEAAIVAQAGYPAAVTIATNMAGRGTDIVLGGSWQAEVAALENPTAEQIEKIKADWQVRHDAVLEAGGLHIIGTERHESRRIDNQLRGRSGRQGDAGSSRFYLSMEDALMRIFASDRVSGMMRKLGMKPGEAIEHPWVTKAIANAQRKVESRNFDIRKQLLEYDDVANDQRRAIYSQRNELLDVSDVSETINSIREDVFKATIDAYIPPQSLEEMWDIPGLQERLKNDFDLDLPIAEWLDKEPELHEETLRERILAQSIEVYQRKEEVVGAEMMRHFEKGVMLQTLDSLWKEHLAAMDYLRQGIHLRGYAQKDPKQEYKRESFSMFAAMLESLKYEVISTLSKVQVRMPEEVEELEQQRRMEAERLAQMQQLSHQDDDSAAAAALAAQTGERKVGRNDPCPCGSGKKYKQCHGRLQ
# [2] = biological target: T1, Ubiquitin-activating enzyme e1, putative (Leishmania donovani (strain BPK282A1)) (UniProt E9BSI1); test: Leishmania donovani Ubiquitin Activating Enzyme (LdE1); type: functional; settings: 30 µM
# T1 sequence (whole entry): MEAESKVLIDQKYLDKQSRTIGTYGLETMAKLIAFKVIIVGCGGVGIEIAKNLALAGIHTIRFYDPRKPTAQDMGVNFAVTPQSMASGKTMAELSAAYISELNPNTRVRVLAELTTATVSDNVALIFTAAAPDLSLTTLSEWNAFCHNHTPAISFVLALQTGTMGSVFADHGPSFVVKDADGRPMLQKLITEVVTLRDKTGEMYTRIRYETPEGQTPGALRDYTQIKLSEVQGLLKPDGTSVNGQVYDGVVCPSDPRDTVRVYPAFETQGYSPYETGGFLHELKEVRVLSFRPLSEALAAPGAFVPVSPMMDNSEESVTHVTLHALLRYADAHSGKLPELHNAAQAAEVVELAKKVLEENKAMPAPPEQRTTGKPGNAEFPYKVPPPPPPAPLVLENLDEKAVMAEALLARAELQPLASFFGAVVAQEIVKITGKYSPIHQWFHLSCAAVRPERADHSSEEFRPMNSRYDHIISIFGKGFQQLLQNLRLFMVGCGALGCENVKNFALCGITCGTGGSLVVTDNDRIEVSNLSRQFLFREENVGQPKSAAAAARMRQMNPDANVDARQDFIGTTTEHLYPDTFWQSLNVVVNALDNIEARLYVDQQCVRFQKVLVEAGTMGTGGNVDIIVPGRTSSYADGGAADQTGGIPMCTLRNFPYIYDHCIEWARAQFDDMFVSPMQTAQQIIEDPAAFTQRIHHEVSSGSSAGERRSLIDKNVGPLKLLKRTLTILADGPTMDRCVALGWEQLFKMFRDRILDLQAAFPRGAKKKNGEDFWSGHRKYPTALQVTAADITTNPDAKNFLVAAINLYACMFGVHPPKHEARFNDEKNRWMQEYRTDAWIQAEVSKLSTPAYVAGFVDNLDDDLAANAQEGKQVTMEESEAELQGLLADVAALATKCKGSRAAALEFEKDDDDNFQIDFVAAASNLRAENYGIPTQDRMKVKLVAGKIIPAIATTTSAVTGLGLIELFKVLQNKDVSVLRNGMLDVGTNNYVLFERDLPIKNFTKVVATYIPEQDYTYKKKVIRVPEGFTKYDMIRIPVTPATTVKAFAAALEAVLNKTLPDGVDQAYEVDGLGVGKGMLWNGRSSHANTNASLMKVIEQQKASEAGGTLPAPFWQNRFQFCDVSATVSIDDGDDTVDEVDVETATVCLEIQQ
# [3] = biological target: AMP-activated protein kinase, AMPK (Homo sapiens) (UniProt P54646+O43741+P54619+Q9UGJ0+Q9Y478+Q13131+Q9UGI9); test: AMP-dependent Kinase enzyme assay. An in vitro enzyme assay that detects ADP turnover that is directly proportional to AMPK activity. This uses naive AMPK that is activated during the assay with MK-8722; type: functional; settings: 30 µM
# [4] = biological target: Sialic acid-binding Ig-like lectin 9 (Homo sapiens) (UniProt Q9Y336); test: Hs-Siglec9 ALPHAscreen SOP 20170721; settings: 10 µM
# Chain of Sialic acid-binding Ig-like lectin 9 (Homo sapiens) (Q9Y336 whole entry): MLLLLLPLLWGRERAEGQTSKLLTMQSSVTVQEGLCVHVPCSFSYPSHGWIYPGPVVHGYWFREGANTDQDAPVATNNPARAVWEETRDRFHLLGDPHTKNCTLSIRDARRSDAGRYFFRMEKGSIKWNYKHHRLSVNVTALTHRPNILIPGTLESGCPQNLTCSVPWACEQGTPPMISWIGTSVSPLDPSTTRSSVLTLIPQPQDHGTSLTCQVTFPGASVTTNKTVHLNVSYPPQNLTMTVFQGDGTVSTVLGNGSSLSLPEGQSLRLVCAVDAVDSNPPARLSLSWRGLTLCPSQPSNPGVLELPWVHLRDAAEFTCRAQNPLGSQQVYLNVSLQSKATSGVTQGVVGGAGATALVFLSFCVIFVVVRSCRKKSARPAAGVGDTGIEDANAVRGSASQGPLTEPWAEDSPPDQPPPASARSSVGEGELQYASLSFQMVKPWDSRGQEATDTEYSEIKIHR
# [5] = tested on: Trypanosoma cruzi; test: Trypanosoma cruzi phosphomannomutase and mannose-1-phosphate guanylyltransferase assay; type: functional; settings: 10 µM
# [6] = biological target: T2, Arginase-2, mitochondrial (Homo sapiens) (UniProt P78540); test: in vitro enzyme assay to detect the production of urea directly proportional to the activity of Arginase II; type: functional; settings: 33.3 µM; also: in the data most compounds retested in dose-response had high values
# T2 sequence (whole entry): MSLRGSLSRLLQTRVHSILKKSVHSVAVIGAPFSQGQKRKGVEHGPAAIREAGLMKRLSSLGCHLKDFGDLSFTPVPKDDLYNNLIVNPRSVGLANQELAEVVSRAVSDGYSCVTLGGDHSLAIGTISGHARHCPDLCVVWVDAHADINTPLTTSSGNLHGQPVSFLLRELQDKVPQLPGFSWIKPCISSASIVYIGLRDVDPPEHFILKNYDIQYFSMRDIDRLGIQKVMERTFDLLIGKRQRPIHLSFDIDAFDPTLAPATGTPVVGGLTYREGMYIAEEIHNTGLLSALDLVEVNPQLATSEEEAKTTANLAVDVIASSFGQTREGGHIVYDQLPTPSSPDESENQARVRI
# [7] = biological target: T3, Proteasome subunit beta (Trypanosoma cruzi) (UniProt O96673); test: Trypanosoma cruzi proteasome chymotrypsin-like activity (TcProtChymo) assay.; also: in the data most compounds retested in dose-response had high values; type: functional; settings: 9.37 µM
# T3 sequence (whole entry): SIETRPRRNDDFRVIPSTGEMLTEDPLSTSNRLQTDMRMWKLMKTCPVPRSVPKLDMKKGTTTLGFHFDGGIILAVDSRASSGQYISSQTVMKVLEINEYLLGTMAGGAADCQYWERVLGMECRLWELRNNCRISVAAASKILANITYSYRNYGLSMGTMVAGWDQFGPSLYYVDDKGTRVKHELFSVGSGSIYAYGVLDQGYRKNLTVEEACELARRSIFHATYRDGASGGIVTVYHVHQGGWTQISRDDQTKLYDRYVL
# [8] = species on record: Homo sapiens; test: To identify inhibition of the IFN signalling (Jak-Stat) pathway via expression of an eGFP reporter gene under the control of an IFN-stimulated response element (ISRE) containing MxA promoter.; type: functional; settings: 30 µM
# [9] = biological target: T4, Tyrosyl-tRNA synthetase, putative (Trypanosoma cruzi (strain CL Brener)) (UniProt Q4DSP6); test: Trypanosoma cruzi tyrosyl tRNA synthetase (TcYRS) _High Tyrosine SOP; type: functional; settings: 30 µM; also: in the data most compounds retested in dose-response had high values
# T4 sequence (whole entry): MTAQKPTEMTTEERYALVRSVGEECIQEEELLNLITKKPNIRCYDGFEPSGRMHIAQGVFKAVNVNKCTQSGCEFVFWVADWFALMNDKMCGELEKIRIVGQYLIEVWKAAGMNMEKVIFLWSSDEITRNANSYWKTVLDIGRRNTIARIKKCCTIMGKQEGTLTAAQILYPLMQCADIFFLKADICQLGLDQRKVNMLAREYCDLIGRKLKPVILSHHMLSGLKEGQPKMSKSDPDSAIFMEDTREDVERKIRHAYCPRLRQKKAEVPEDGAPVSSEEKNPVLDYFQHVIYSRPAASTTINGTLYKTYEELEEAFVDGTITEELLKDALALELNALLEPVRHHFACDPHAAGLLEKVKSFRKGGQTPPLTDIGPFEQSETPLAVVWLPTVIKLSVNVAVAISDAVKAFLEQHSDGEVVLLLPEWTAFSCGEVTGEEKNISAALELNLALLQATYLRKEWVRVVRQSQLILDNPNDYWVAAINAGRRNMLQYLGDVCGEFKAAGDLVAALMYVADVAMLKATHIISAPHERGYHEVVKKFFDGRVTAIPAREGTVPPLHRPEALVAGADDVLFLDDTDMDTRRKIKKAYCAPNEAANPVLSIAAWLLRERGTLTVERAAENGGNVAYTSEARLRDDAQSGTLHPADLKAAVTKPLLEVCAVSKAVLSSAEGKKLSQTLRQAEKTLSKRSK
# [10] = biological target: T4, Tyrosyl-tRNA synthetase, putative (Trypanosoma cruzi (strain CL Brener)); test: Trypanosoma cruzi tyrosyl tRNA synthetase (TcYRS) SOP; type: functional; settings: 30 µM
# [11] = biological target: Chromo domain-containing protein 1 (Saccharomyces cerevisiae (strain ATCC 204508 / S288c) (Baker's yeast)) (UniProt P32657); test: ScCHD-1 Enzyme Inhibition Assay; type: functional; settings: 30 µM; also: in the data most compounds retested in dose-response had high values
# Chain of Chromo domain-containing protein 1 (Saccharomyces cerevisiae (strain ATCC 204508 / S288c) (Baker's yeast)) (P32657 whole entry, the tested form may be a part): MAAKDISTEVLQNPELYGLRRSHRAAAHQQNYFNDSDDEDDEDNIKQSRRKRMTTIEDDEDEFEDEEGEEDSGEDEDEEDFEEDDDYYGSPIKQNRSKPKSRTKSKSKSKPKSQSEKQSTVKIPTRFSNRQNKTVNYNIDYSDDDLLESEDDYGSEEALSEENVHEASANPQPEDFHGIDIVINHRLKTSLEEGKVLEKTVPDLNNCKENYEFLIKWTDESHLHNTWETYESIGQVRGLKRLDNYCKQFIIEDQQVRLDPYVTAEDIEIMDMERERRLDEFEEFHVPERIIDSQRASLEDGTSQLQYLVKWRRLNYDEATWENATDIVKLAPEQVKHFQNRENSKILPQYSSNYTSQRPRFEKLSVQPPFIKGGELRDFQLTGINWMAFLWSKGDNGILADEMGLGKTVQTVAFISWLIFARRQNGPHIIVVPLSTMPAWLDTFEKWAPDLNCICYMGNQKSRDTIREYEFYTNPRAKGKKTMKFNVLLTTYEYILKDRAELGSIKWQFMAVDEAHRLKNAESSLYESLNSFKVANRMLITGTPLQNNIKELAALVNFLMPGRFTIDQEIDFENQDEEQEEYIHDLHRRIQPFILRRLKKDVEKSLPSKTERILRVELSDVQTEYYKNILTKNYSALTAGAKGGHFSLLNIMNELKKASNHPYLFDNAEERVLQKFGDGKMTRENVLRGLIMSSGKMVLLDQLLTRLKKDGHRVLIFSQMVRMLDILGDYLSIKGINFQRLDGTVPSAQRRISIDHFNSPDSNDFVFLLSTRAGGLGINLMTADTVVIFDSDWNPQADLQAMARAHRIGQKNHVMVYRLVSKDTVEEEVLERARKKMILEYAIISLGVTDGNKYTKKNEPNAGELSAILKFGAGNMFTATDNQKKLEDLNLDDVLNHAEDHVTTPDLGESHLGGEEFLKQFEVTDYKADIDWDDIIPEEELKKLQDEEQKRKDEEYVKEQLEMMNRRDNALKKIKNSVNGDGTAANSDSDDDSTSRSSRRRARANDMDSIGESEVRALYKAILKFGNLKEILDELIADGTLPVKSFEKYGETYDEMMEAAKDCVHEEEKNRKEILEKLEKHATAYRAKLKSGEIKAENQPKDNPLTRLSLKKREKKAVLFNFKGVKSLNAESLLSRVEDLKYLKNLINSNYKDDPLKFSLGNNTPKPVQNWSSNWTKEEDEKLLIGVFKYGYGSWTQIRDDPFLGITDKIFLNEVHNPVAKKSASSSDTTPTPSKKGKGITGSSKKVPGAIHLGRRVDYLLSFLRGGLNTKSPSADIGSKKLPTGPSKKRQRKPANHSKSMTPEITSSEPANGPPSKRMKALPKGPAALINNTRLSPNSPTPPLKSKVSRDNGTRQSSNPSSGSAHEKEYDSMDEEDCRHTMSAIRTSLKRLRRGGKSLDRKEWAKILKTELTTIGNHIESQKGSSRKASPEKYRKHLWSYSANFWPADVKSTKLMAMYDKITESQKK
Compound,Percent Effect [1] [%],Percent Effect [2] [%],Percent Effect [3] [%],Percent Effect [4] [%],Percent Effect [5] [%],Percent Effect [6] [%],Percent Effect [7] [%],Percent Effect [8] [%],Percent Effect [9] [%],Percent Effect [10] [%],Percent Effect [11] [%]
Cc1ccc(C2C3=C(COC3=O)Nc3[nH]nc(C)c32)cc1C (stereo unspecified),-2.97,9.33,12.5,-3.88,-4.71,-4.75,10.7,30.1,-22.2,-23.1,-11.7
Cc1cc(C)n(CC(=O)N(C)Cc2csc(-c3cccs3)n2)c(=O)n1,0.251,0,-4.15,2.64,1.66,7.29,19.5,17.8,6.01,18.5,-6.32
O=C(O)C1CCCCN1C(=O)c1cccc(C(F)(F)F)c1 (stereo unspecified),-6.15,13.2,-2.92,7.67,1.4,-2.88,2.62,-1.55,4.43,16.1,3.59
C1CC(CN2CCO[C@H]3[C@H](OCC4CC4)CC[C@@H]32)CCO1,-7.62,2.7,-2.6,-1.5,-2.93,2.08,16.3,7.72,5.94,3.66,-1.93
COc1ccc(C)cc1CN(C)Cc1nc2c(cnn2C)c(=O)[nH]1,-1.35,18.4,1.85,2.21,2.52,-4.32,7.02,7.09,9.36,23.5,-5.71
CC(=O)N1CCC2(CC1)COCCN2CCN(C)C,-1.15,5.33,0.268,4.02,-4.25,-26.3,3.59,-11.5,2.08,-25,-5.07
COCCNC(=O)c1cc2c(s1)CCN2C(=O)c1ccccc1,-6.01,10.7,-16.6,4.96,1.35,-53.9,9.74,-0.33,6.25,15,6.46
Cn1nccc1C1CCN(CC(O)c2cccc(F)c2)CC1 (stereo unspecified),-3.15,5.06,0.204,2.12,6.89,-1.14,4.18,15.3,-0.493,-8.86,-4.6
Cc1nnc(NCc2ccccc2Cl)c(C#N)c1C,-1.72,-29.7,-32.4,-2.89,2.51,1.29,5.39,26.5,13.9,11,5.89
Cc1nc(C2CCCN2C(=O)c2cnns2)no1 (stereo unspecified),-3.1,13.2,3.2,4.23,-0.564,9.96,12.9,3.69,5.39,17.1,-6.62
N#Cc1cccc(CS(=O)(=O)NCC(O)Cc2ccccc2)c1 (stereo unspecified),-4.15,-2.67,0.717,0.263,0.682,-3.12,1.4,6.52,0.546,3.7,1.24
Cc1c(C(=O)NCC2CCCO2)nnn1-c1cccc2c1CCN(C)C2 (stereo unspecified),-7.71,2.63,-11.9,-4.47,-1.27,2.37,6.42,27.2,-1.06,-2.6,88
O=C(NCC1CCOC1)N1CCN(Cc2ccc3c(c2)CCO3)CC1 (stereo unspecified),-2.3,15.8,-4.31,-5.79,2.33,-5.4,4.99,-17.4,9.36,23.5,-7.08
c1cnc2c(c1)cc([C@H]1CCCO1)n2CCN1CCOCC1,-4.11,9.46,14.2,5.59,-0.593,-5.8,3.9,3.93,1.07,11.7,-13.8
c1cnn(CCN2CCOC(Cn3cncn3)C2)c1 (stereo unspecified),-1.82,17.7,-6.27,-8.37,-0.283,3.8,14.3,-0.00724,10.3,24.1,-9.31
COC(=O)C(C)(C)NC(=O)C1CC(=O)N(C2CCCC2)C1 (stereo unspecified),-0.563,11,-0.48,5.96,3.17,-2.79,9.85,26.3,11.5,25.9,-1.54
Cn1ccnc1N1CCN(C(=O)Cc2ccc(F)cc2)CC1,-3.69,13,5.01,3.61,2.86,0.645,17.6,14.3,6.35,11.5,-9.3
O=C(c1cccn1Cc1cccs1)N1CCN(C(=O)C2CC2)CC1,-6.16,13,1.66,2.72,1.5,-0.712,0.845,9.85,8.74,21.9,1.63
c1ccc(-c2noc3c2CN(CC2CC2)CC3)cc1,-4.27,2.74,-7.86,-1.17,-0.979,-0.455,6.92,11.2,4.3,10,0.0734
Cc1noc(C)c1CN1CCc2nn(C(C)C)c(=O)cc2C1,-9.42,13.2,-66,20.3,9.8,5.04,12.9,-9.45,5.42,16.1,-9.78
CCS(=O)(=O)N1CC[C@H](OC)[C@@H]1Cc1ccncc1,-2.5,13.5,-1.61,-11.3,-4.59,-9.87,15.3,7.61,0,7.69,-5.24
